Screens as filed in PubChem BioAssay.
RGS16-Gao: modulators of RGS16 binding to Galphao, primary screen, biochemical, human proteins, multiplexed bead flow cytometry | Regulator of G-protein signaling 16 (Homo sapiens) + Guanine nucleotide-binding protein … | bead-based flow cytometry RGS16-Galphao binding, fluorescence; actives lie on both sides | binding response (% of control), % at 10 µM | 220,000 tested, 0.38% active | AID 1441, 2008; call rule not given here;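 note: Galphao activated by GDP with aluminum fluoride before binding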
RGS4-Gao reg: modulators of RGS4 binding to Galphao, primary screen, biochemical, multiplexed bead flow cytometry; binding response (% of control), % at 10 µM; AID 1415, 2008; actives lie on both sides; 220,000 tested, 0.33% active; in the data active = binding response below about 49% or above about 150%; inactive = in between;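 note: fluorescent Galphao activated with aluminum fluoride binding bead-coupled RGS4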
Target sequence (P09471 whole entry, looked up): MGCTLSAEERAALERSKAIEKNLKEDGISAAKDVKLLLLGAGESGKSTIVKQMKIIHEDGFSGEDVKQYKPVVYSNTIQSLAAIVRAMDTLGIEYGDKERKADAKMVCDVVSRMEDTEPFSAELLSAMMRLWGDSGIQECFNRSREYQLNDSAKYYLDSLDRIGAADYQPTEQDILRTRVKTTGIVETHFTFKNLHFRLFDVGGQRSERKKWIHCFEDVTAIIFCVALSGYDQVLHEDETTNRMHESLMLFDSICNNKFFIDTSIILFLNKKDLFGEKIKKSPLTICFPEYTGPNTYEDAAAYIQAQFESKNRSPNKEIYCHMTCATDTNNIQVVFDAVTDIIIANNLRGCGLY
GSH fluor: compound fluorescence on glutathione beads, profiling panel, artefact control, biophysical, 488/530 nm, flow cytometry; GSH beads flow cytometry, compound fluorescence 488/530 nm; active compounds read high; fluorescence (KMESF) at 10 µM; 190,000 tested, 0.25% active; in the data active = fluorescence above about 89;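 note: glutathione beads carrying GST-tagged Bcl family fusion proteins plus one bare bead set; values are compound well signal with DMSO vehicle wells as background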
RGS8-Gao: RGS8-Galphao binding modulators, primary screen, biochemical, multiplexed bead flow cytometry; response (percent of control binding), % at 10 µM; 220,000 tested, 0.34% active; actives lie on both sides; Guanine nucleotide-binding protein G(o) subunit alpha (Homo sapiens), P09471; AID 1423, 2008; in the data active = response below about 60% or above about 140%; inactive = in between;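 note: Galphao activated as the GDP aluminium fluoride complex binding bead-coupled RGS8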
Avidin bead fluor: green autofluorescence of compounds with avidin beads – biophysical, 488/530 nm, flow cytometry, artefact control, profiling panel; 220,000 tested, 0.38% active; compound fluorescence 488/530 nm; active compounds read high; fluorescence (KMESF) at 10 µM; in the data active = fluorescence above about 47
RGS7-Gao: RGS7-Galphao binding modulators, primary screen, biochemical, multiplexed bead flow cytometry; 220,000 tested, 0.35% active; binding response (% of control), % at 10 µM; Guanine nucleotide-binding protein G(o) subunit alpha (Homo sapiens), P09471; actives lie on both sides; in the data active = binding response below about 49% or above about 150%; inconclusive = no clear call, values can overlap the other calls; inactive = in between;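 note: fluorescent Galphao held in activated GDP-AlF4 state binding bead-coupled RGS7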
Active calls of the source: *; ? = inconclusive; / = not tested or not shown; [ ] = remark or other dose. Sampled rows, rich in hits. Any-hit rate of the full collection: about 1.2%.

SMILES	RGS16-Gao	RGS4-Gao reg	GSH fluor	RGS8-Gao	Avidin bead fluor	RGS7-Gao
N/C(=N\c1nc(CSc2ccc(Cl)cc2)cc(=O)[nH]1)Nc1ccccc1C(F)(F)F	106	102	28	100	10	96
O=C(CNC1CCCCC1)Nc1cc(S(=O)(=O)N2CCOCC2)ccc1Cl	104	100	12	98	8	?
Cc1noc(C)c1CSc1nc2ccccc2n1C	46	107	240*	94	5	102
O=C(Nc1ccc2c(c1)OCO2)[C@@H]1[C@@H]2C(=O)N(C3CCCCC3)C(=O)[C@@H]2C2c3ccccc3C=CN21 (stereo partly specified)	101	110	237*	84	8	81
O=C(CCn1c(=O)sc2ccccc21)NCc1ccco1	184	123	120*	121	14	120
Cc1cccc(C(=O)NC(CC(=O)O)c2ccc(OC3CCCC3)cc2)c1[N+](=O)[O-] (stereo unspecified)	100	101	13	101	7	101
Cc1ccc(-c2nn3c(C)nnc3c3ccccc23)cc1S(=O)(=O)NC(C)(C)CO	109	103	10	104	11	104
CC(C)N(CCNCC(O)COc1ccc(C(C)(C)c2ccccc2)cc1)C(C)C (stereo unspecified)	109	110	15	111	10	?
Cc1ccc(C(O)P(=O)(OC2CCCCC2)OC2CCCCC2)cc1 (stereo unspecified)	129	94	38	104	56*	108
CC(C)N1C(=O)CCC1C(=O)NCc1cccs1 (stereo unspecified)	100	104	19	103	7	106
O=C(COC(=O)Cn1cnc2ccccc21)NCCC1=CCCCC1	101	104	257*	103	8	106
CCc1c(C(=O)NNC(=S)NC2CCCCC2)csc1C	100	98	15	101	8	?
CCOC(=O)CC(NCc1ccc(OC)c(OCC)c1)c1ccc(C)cc1 (stereo unspecified)	97	98	12	98	6	93
Cc1ccc(NC(=O)CCCSc2ccccc2)cc1S(=O)(=O)N1CCOCC1	113	110	10	101	101*	149
N#CC1=C(N)N2C(=C(C#N)C13CCCC3)Nc1ccccc12	106	99	13	103	12	98
CCCCSCc1ccc(C(=O)O)o1	103	90	131*	100	5	91
CCOc1ccc2nc(NC(=O)c3ccoc3C)sc2c1	103	104	35	102	56*	116
O=C(COc1ccccc1[N+](=O)[O-])Nc1ccc(Br)cc1	126	133	/	119	7	?
CS(=O)(=O)N(CC(=O)Nc1cccnc1)c1ccc2c(c1)OCCO2	140	109	35	109	9	101
O=c1cc(-c2ccccc2Cl)oc2ccc([N+](=O)[O-])c(O)c12	103	96	19	101	11	96
Cc1ccc(NC(=O)CCC(=O)NNC(=O)c2ccccc2[N+](=O)[O-])c(C)c1	97	99	18	98	10	97
CCOc1ccc(CCNC(=O)c2cc(C)nn2-c2ccccc2)cc1	98	97	/	100	11	?
Cc1cc(C)n2ncc(C(=O)NCc3ccccc3)c2n1	105	100	264*	102	7	99
COc1cc(NC(=O)CS(=O)(=O)c2ccc(C)cc2)cc(OC)c1OC	101	102	33	100	15	101
CC(C)N(C)NC(=S)Nc1ccccc1	85	93	332*	96	7	94
SMILES	RGS16-Gao	RGS4-Gao reg	GSH fluor	RGS8-Gao	Avidin bead fluor	RGS7-Gao
c1csc(CSc2nc3ccccc3s2)c1	102	99	276*	100	7	100
O=c1cc(CN2CCN(c3ccccc3O)CC2)nc2sccn12	94	92	255*	97	7	91
COc1ccccc1-c1nn2c(=O)cc(C)nc2s1	105	104	254*	102	7	102
CC1=C(C(N)=O)C(c2cccs2)n2nc(-c3cccc(Cl)c3)nc2N1 (stereo unspecified)	106	99	25	101	27	101
COc1cccc(OC)c1C(=O)NC(=S)Nc1ccc2oc(=O)ccc2c1	100	101	10	103	12	102
COc1cc(C(F)(F)F)nc(-c2ccccn2)n1	104	101	18	102	11	?
COc1cccc(CC2(CO)CCCN(Cc3cc4ccccc4[nH]3)C2)c1 (stereo unspecified)	94	98	13	99	5	99
O=C(CSc1nnc(-c2c[nH]c3ccccc23)o1)N1CCCCC1	97	101	24	102	57*	115
COc1ccc(NC(=O)CSc2ccc3c4c(cccc24)C(=O)c2ccccc2-3)cc1	102	103	20	98	49*	114
COCCN1C(=O)c2ccccc2C(C(=O)Nc2ccc3c(c2)OCCO3)C1c1ccc(F)cc1 (stereo unspecified)	96	104	8	99	62*	115
Cc1ccc(N(CC(=O)NCc2ccco2)C(=O)CCC(=O)Nc2ccccn2)cc1C	104	100	254*	98	8	99
Cc1ccc(Cl)cc1NC(=O)COC(=O)CC1CC2CCC1C2 (stereo unspecified)	104	102	262*	105	9	105
Cc1ccccc1N1CCN(S(=O)(=O)c2ccccc2)CC1	106	107	98*	106	12	104
CC(=O)n1c2c(c3ccccc31)OC(N)=C(C#N)C2c1cccc(Cl)c1Cl (stereo unspecified)	102	100	11	99	23	102
Cc1nnc(SCC(=O)Nc2cc(C(C)(C)C)nn2-c2ccccc2)s1	112	101	6	103	11	104
CCOC(=O)c1cnc2c(c(C)nn2C)c1Oc1cc(Cl)cc(Cl)c1	102	100	/	100	8	?
CCOC(=O)c1ccc(N2CCCCC2)c(NS(=O)(=O)c2ccc(C)cc2)c1	99	97	/	97	7	?
O=C1CCCN=C(Nc2ccc(F)c(Cl)c2)S1	98	103	/	102	3	?
C=CCn1c(SCC(=O)NCc2ccco2)nc2ccccc2c1=O	98	96	25	96	10	93
